# Measured values: the supplement of paper PMC3334620
# Over roughly 33,000 sequences, “E-score (-0.5 to 0.5)” has its median near -0.012; the highest 2% begin near 0.29. Only a selection was taken, and the highest values are over-represented in it overall.
# Target: T1, Ybr033w (UniProt P38073)
# T1 sequence: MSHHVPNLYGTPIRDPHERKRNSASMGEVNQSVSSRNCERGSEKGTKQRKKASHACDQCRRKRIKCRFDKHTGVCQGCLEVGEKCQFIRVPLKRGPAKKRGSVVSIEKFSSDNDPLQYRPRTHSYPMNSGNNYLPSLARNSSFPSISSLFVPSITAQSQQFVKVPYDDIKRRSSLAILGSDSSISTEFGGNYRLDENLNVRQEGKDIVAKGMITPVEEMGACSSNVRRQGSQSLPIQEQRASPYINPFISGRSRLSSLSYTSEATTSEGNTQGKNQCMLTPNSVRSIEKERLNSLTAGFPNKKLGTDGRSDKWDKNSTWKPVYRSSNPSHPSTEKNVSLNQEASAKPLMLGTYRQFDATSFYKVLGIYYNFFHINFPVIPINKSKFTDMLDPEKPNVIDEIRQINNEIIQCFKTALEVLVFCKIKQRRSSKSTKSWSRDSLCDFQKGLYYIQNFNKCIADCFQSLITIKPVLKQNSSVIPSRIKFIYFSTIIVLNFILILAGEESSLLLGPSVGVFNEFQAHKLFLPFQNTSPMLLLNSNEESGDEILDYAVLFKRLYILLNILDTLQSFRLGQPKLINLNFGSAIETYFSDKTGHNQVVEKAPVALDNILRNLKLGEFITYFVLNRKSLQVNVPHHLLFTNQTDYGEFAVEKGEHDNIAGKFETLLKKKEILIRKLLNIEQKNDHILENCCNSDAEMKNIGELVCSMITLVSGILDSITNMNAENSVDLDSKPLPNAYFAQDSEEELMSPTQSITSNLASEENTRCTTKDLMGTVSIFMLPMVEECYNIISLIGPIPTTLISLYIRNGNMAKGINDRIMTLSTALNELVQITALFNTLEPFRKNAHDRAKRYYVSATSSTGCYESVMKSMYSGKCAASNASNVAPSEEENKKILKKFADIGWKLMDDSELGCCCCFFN
# Assay: PBM E-score (8-mer binding enrichment) (E-score (-0.5 to 0.5)); higher = stronger / more preferred TF binding
# Conditions: protein concentration: 200 nM; construct: GST-full length
# How it was run: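 Yeast transcription factors, full-length or as DNA-binding domains, were expressed with a GST tag using PURExpress in vitro transcription/translation. At about 100-200 nM they were applied to universal all-10-mer Agilent arrays, double-stranded by primer extension on fresh or once-stripped slides. Fluorescent anti-GST detected bound protein, and masliner normalised the scans. E-scores for ungapped eight-base words, pooled with reverse complements, came from the Universal PBM Analysis Suite.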
row,Sequence,PBM E-score
1,AGGATGCA,-0.0489
2,AGTAATAT,0.336
3,GGGGGTAC,-0.254
4,GGACCAGA,-0.0563
5,GGACAGAC,-0.174
6,CAAAAAAC,0.146
7,ATACTTTC,0.177
8,ACCGCACT,-0.0787
9,GAATTAAC,0.249
10,GAACAATA,0.412
11,GAAATTGC,0.0471
12,CAGTTTGA,0.206
13,AACATTTC,0.272
14,GCCCTCTA,-0.176
15,AATGTGAC,0.0448
16,GAAAATTC,0.285
17,CACCAACC,-0.105
18,AATATCGG,0.198
19,GAATATCA,0.259
20,ACAAAAAT,0.308
21,CCCATCAA,0.101
22,TAAAACAA,0.177
23,CATTAATG,0.23
24,AATCCAGC,0.0372
25,AACCAGCC,-0.0273

row,Sequence,PBM E-score
1,AGTAGCTG,0.0396
2,AAGCGCAG,0.127
3,GCACTTCC,-0.149
4,TACTAGTA,0.377
5,CAGTAATA,0.317
6,GGGATTAC,-0.103
7,CTGTTGCC,-0.136
8,ATAGTAGC,0.16
9,TCATAACA,0.23
10,GAAGGCCC,-0.223
11,GCAAATTA,0.106
12,ATGACAAC,0.111
13,AAACGCAG,-0.0761
14,AAACGATA,0.213
15,TTAAAAAA,0.306
16,AGGCAAAA,0.222
17,GGAATATA,0.291
18,GAAATTAC,0.255
19,GATATACA,0.144
20,GTAATCCA,0.0788
21,GAAAATGA,0.085
22,ATTAAGTA,0.365
23,ATGGGATC,-0.0796
24,CAATGATC,0.0568
25,ATCCTGGC,-0.0209

row,Sequence,PBM E-score
1,GATTATAA,0.172
2,GTAAAATA,0.269
3,TAAATAAA,0.301
4,CAGGGTGG,-0.234
5,GTCAAGAA,0.146
6,ACTCCTCC,-0.182
7,AACATTAA,0.224
8,CCCGCCTC,-0.17
9,ACAGTCGC,-0.136
10,GTTCACAA,0.18
11,ATTTATTC,0.361
12,AGTTTATC,0.363
13,CGCTCTGC,-0.0367
14,GCTACAAC,0.0399
15,ATAATACG,0.187
16,GTGGAAAC,-0.0663
17,CCAGATCG,-0.0568
18,CAACTATG,0.102
19,ATTAATAG,0.373
20,ACGGAACA,0.298
21,ACTGTGCA,0.031
22,CCGAATAG,0.0196
23,GATCTATA,0.157
24,ACTAATAC,0.228
25,AGAAATTA,0.352

row,Sequence,PBM E-score
1,GAAAAAAC,0.265
2,TAGAATAA,0.205
3,AGGATCAC,-0.0786
4,AACGACTC,-0.219
5,GAAAATTA,0.331
6,GAAATAAA,0.247
7,TCATCGGA,0.109
8,AATTTTGC,0.142
9,ATAGAGCG,-0.117
10,ATTAATCA,0.26
11,GGGGGAAA,-0.124
12,AAGTACTG,0.112
13,ACACTGGG,-0.161
14,CGTTATTC,0.175
15,AACAAATA,0.285
16,TGCATAAA,0.218
17,AACCTTGT,-0.194
18,AGTAGATC,0.164
19,GCTGCAGA,-0.101
20,GGAGCGCC,-0.27
21,CTATTCAA,0.0501
22,ACTTACTC,0.0333
23,AATTTTAC,0.282
24,CTGGTGCA,-0.31
25,GCTATATA,0.194

row,Sequence,PBM E-score
1,CATATTTC,0.213
2,AATAAATG,0.194
3,GGATCAAC,0.369
4,ACGCACAC,0.157
5,ACTAGCCA,0.0538
6,ATGTATTG,0.266
7,AGATCTTC,0.137
8,GGAATTCC,-0.236
9,AAATACTG,0.172
10,GTCTAATA,0.0847
11,GCGATTAA,0.19
12,ATTTTTAG,0.179
13,ATCTCATG,0.0775
14,GTTCCGAA,0.29
15,GCTAGGCA,-0.146
16,GAAATCTA,0.116
17,AATTATAA,0.253
18,CATGGAAG,0.204
19,ATTAGTTG,0.265
20,AGAAATCC,0.0392
21,TATATTAA,0.324
22,AACAATAC,0.157
23,ATTTTACC,0.362
24,CATTGTTA,-0.015
25,CCGCGAGC,-0.194

row,Sequence,PBM E-score
1,ATTAATGG,0.289
2,GAGTAGTA,0.163
3,AAACACCC,0.0312
4,GTATTAAC,0.0593
5,AATGTGAA,0.313
6,AATAATTA,0.372
7,TGAGGACA,0.00432
8,GGGGCCAA,-0.123
9,CACCTCTC,-0.283
10,AGAAAATA,0.314
11,GTGTTAGA,0.0758
12,GCGGATTA,0.285
13,GAATAATC,0.379
14,GATATGGC,-0.161
15,ATTAATTC,0.291
16,CGATGCGC,0.0464
17,AAATAAGG,0.00755
18,AGCTTACT,0.0872
19,AGCCTATA,0.0186
20,ATTTCTCA,0.192
21,AATAAATA,0.378
22,ATAGATAA,0.28
23,AGAAATTC,0.178
24,AGTGGCTG,-0.145
25,TACCAATA,0.0786

row,Sequence,PBM E-score
1,CGTCCACG,-0.133
2,AGTATTAG,0.174
3,CCAAAGAG,-0.0366
4,GAATATTA,0.315
5,CGCTGCAG,-0.12
6,ACTATCAT,0.242
7,AATCTTTC,0.00719
8,CTGGATTC,0.00016
9,GATATAGC,0.156
10,GTATAATA,0.207
11,AAATTACG,0.111
12,ACGACTCC,0.0443
13,CTCTGCTC,-0.16
14,GATTAAAA,0.311
15,TAACAATA,0.273
16,GAAGAGCC,-0.13
17,GATTATCC,0.396
18,TCTATTCA,0.167
19,ATTGAAAG,0.111
20,ACAAATTA,0.328
21,GATTCCGA,0.129
22,ACAATAAA,0.14
